The values below come from PubChem BioAssay AID1016 (Sanford-Burnham Center for Chemical Genomics, 2008).

The whole screen tested about 200,000 compounds, of which about 330 (0.17%) were called active. This is one part of a sample in which actives are shown more often than they occur.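 Rule for the calls: active = activation factor of 2 or more at 20 µM, a signal rise over negative controls twice the positive control's; inactive = the rest.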 Where a SMILES comes first, the peptide text is derived from it. [ ]: non-standard residue; d: D form. ξ: configuration not given here. ξM = CSCCC(N)C(=O)O

The assay relates to alkaline phosphatase, intestinal [Bos taurus]. Description: bovine intestinal alkaline phosphatase activators, primary screen, biochemical, bovine IAP, CDP-star luminescence (AID 1016). Conditions: purified bovine IAP, 30 min, at 20 µM, stronger effect = higher value, fold of DMSO-control signal, blank-subtracted.
`COc1ccccc1N1CCN(c2ccc([N+](=O)[O-])nc2)CC1`: the activation factor is 1 (inactive). Consider `CC1Cc2nc(SCC(=O)Nc3ccccc3F)n(C)c(=O)c2S1` (centres undefined), for which the activation factor is 1.1 (inactive). Consider `CCOC(=O)Cn1c2c(c(-c3ccccc3OC)cc1=O)CCCC2`, for which the activation factor was 2.1 (active). Turning to `COc1cccc(-c2ccc(C#N)c(SCC(=O)NCCc3ccc(Cl)cc3)n2)c1`, the activation factor is 0.8 (inactive).

As to `COc1ccc(C(CC(=O)c2ccccc2)S(=O)(=O)c2ccccc2)cc1` (centres undefined), the activation factor was 1 (inactive).

Consider `CCn1c(SCC(=O)Nc2ccccc2F)nc2c(c1=O)SC(C)C2` (centres undefined), for which the activation factor is 2 (active). Under `O=C(NN1C(=O)C2C3C=CC(O3)C2C1=O)c1ccncc1` (centres undefined) stands 0.8 (inactive); under `CCOC(=O)NN1C(=O)c2ccccc2NC1c1ccccc1O` (centres undefined), 1 (inactive); under `O=C(CN1CCOCC1)Nc1c(Cl)cc(Cl)cc1Cl`, 1 (inactive). Next, `Cc1ccc(C(=O)Nc2sc(Cc3ccc4c(c3)OCO4)c(C)c2C(N)=O)cc1`: 0.9 (inactive); `Cc1cccc(-n2cnc(C(=O)NNC(=S)Nc3ccccc3)c2)n1`: 1.6 (inactive); `Cc1nn(Cc2ccc(F)cc2)c(C)c1NC(=O)c1cccnc1Cl`: 1.1 (inactive). Under `Cc1ccccc1C(OCCN(C)C)C1CCCCC1` (centres undefined) stands 1.1 (inactive); under `COc1ccc(C(=O)Nc2ccc(NC(=O)C(C)C)nc2)cc1`, 0.9 (inactive). As for `Cc1cccc(CC(=O)N2CCN=C2SCc2ccc([N+](=O)[O-])cc2)c1`, the activation factor is 0.8 (inactive). Turning to `Clc1cccc(CN2COc3c(cc(Cl)c4cccnc34)C2)c1`, the activation factor is 0.8 (inactive). In the case of `Cc1[nH]c2c(C(=O)N3CCCC(CCC(=O)NCc4ccccc4F)C3)cccc2c1C` (centres undefined), the activation factor is 1.3 (inactive). Under `Cc1ccnc(NC(=O)Cn2ccc([N+](=O)[O-])n2)c1` stands 1 (inactive). Turning to `COc1ccc(C2SCCN2S(=O)(=O)c2ccccc2)cc1OC` (centres undefined), the activation factor was 1 (inactive).

As to `C[C@@H](O)c1nc2ccccc2n1N`, the activation factor is 0.9 (inactive).

`O=C(Oc1ccc2c(c1)CCC2)N1CCOCC1`: the activation factor was 2.4 (active). Next, `CCCOc1ccc(Cn2ccnc2)cc1[N+](=O)[O-]`: 0.2 (inactive); `CC(C)NC(=S)N1CCN(C(c2ccccc2)c2ccccc2)CC1`: 0.9 (inactive); `Cc1ccc(Oc2cc(NC(=O)CCCn3nc(C)c([N+](=O)[O-])c3C)cc([N+](=O)[O-])c2)cc1`: 0.9 (inactive).

With `COc1ccc(CCNC(=O)CSc2nc(-c3ccc(OC)c(OC)c3)ccc2C#N)cc1`, the activation factor is 2.1 (active). Under `O=C(CCCn1c(=O)c2sccc2n(CC(=O)NCC2CCCO2)c1=O)NCc1ccco1` (centres undefined) stands 1 (inactive); under `CC1Cc2ccccc2N1C(=O)CSc1nnc(C2CC2)n1C` (centres undefined), 1 (inactive); under `CC1CCC(C(C)C)C(=O)/C1=C\c1ccc(NC(=O)CCC(=O)O)cc1` (centres undefined), 0.9 (inactive).

In the case of `COc1ccc(/C=C/C(=O)NC(=S)NN2CCCCC2c2cccnc2)cc1` (centres undefined), the activation factor was 0.7 (inactive). Under `O=[N+]([O-])c1ccc2c(c1)C(N1CCOCC1)/C(=C/C1(O)CCCCC1)O2` (centres undefined) stands 1.1 (inactive); under `O=C(NCCC1=CCCCC1)C1CCN(Cc2cnn(-c3ccccc3)c2-n2cccc2)CC1`, 2.5 (active). Under `COc1cc(NC(=S)NCc2ccc(S(N)(=O)=O)cc2)cc(OC)c1` stands 1 (inactive). Under `O=C(Nc1nnc(C2COc3ccccc3O2)o1)c1ccc(F)cc1` (centres undefined) stands 1 (inactive).

As to `CCN(CC(=O)Nc1ccc(Cl)c(S(=O)(=O)N(C)C)c1)Cc1nc2ccccc2c(=O)[nH]1`, the activation factor is 2.1 (active). Next, `O=C(COC(=O)c1ccco1)NCc1ccc(Cl)cc1`: 1 (inactive).

Take `COc1ccc(CC(=O)Nc2ccc3c(c2)CCC3)cc1S(=O)(=O)N1CCOCC1`: the activation factor was 1 (inactive). Under `COC(=O)CNC(=O)C(CCSC)NC(C)=O` (centres undefined) (Ac-[ξM]-Gly-OMe) stands 1 (inactive); under `CCOC(=O)CN1CCC(c2ccccc2)CC1`, 1 (inactive). As to `CCCn1c(C(O)c2ccc(OCC)cc2)nc2ccccc21` (centres undefined), the activation factor is 19.1 (active). As to `O=C1C2C3C=CC(C3)C2C(=O)N1c1ccc(-c2nc3ccccc3c(=O)o2)cc1` (centres undefined), the activation factor was 1.1 (inactive). On to `COc1ccc(OC)c(NC(=S)N2CCc3ccccc3C2)c1`, for which the activation factor was 1 (inactive). Under `O=[N+]([O-])c1cc(S(=O)(=O)Nc2cccc(Cl)c2)ccc1N=Nc1c(O)[nH]c2ccccc12` stands 0.8 (inactive); under `NNC(=O)C1CC(O)CN1S(=O)(=O)c1ccc(Cl)cc1` (centres undefined), 1.1 (inactive); under `CN(C)S(=O)(=O)Oc1ccccc1C(=O)Nc1ccccc1Cl`, 0.9 (inactive). Under `Cc1cc2oc(=O)cc(CN3CCN(S(=O)(=O)c4cccs4)CC3)c2cc1C(C)C` stands 0.9 (inactive); under `CC(=O)c1cccc(NC(=O)[C@@H](NC(N)=O)C(C)C)c1`, 0.9 (inactive). Turning to `Cc1ccsc1/C=N/n1c(=S)[nH]nc(C)c1=O`, the activation factor is 0.9 (inactive).

On to `N#Cc1c(-c2ccc(Cl)cc2)c2c([nH]c1=S)CCCC2`, for which the activation factor was 0.8 (inactive). Under `COc1cccc(NC(=S)C(C#N)=C2N(C)c3ccccc3N2C)c1` stands 1.1 (inactive); under `CC(C)C1Nc2c(C(=O)O)cccc2C(Nc2ccccc2C(=O)O)C1(C)C` (centres undefined), 1.1 (inactive); under `Cc1ccc(S(=O)(=O)N2CCN(CC(=O)N/N=C/c3cc([N+](=O)[O-])ccc3Cl)CC2)cc1`, 0.5 (inactive). Next, `CCOCCn1c(C(C)C)nc2ccccc21`: 0.9 (inactive); `CCc1ccc(C2C(C#N)=C(N)N(N3CCOCC3)C3=C2C(=O)CC(C)(C)C3)s1` (centres undefined): 1 (inactive); `Cc1ccc(S(=O)(=O)N(C)C)cc1NC(=O)/C=C/c1cccs1`: 0.9 (inactive). Next, `CN(c1ccc(OCC(=O)OCC(=O)Nc2cccc([N+](=O)[O-])c2)cc1)S(=O)(=O)c1ccc(F)cc1`: 0.8 (inactive); `Cc1csc(SCC(=O)Nc2sccc2C#N)n1`: 1.2 (inactive).

For `NC(=O)COC(=O)c1cc(S(=O)(=O)N2CCN(c3ccccc3)CC2)ccc1Cl`, the activation factor was 1.1 (inactive). Under `CCCn1c(C(O)c2cc(OC)ccc2OC)nc2ccccc21` (centres undefined) stands 73.3 (active); under `Cc1ccc(S(=O)(=O)Nc2nc(N)n(-c3ccccc3)n2)cc1`, 1.2 (inactive).
